20 molecules from the supplement of paper PMC9262897, “Low-cost anti-mycobacterial drug discovery using engineered E. coli” (Nature Communications, 2022) can be followed below.

Structures can show the parent of a compound that is named as a salt. ± gives the standard deviation of the averaged measurements.

The first test has as its system E. coli TESEC Mtb DapB. The test can be described thus: growth (OD600 after 10 h); higher = more growth (less inhibition). The following applies: arabinose induction (level): High; compound 0.1 mM; raw OD600 reference: median of DMSO wells […], cell-free background 0.041. Here is the method: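 TESEC E. coli strains in which the native enzyme is deleted and replaced by arabinose-inducible Mtb Asd, DapB, CysH or TrpD, each grown in its selective medium. Strains were screened against the Prestwick library at 0.1 mM and 1% DMSO in 384-well format at low and high arabinose induction. Growth is read as OD600 after 10 h in triplicate.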
The molecule `CC(C)c1cccc(C(C)C)c1O` [Propofol] yielded a growth of 0.212 ± 0.011.
In the case of `c1ccc2nc(N3CCNCC3)ccc2c1` [Quipazine dimaleate salt], the growth was determined as 0.215 ± 0.019.
For `CCCC(C)(COC(N)=O)COC(=O)NC(C)C` (stereo not given) [Carisoprodol], the growth turned out to be 0.155 ± 0.0092.
On the same count and under the same terms, the figure for `COc1ccc(CN2CCNCC2)c(OC)c1OC` [Trimetazidine dihydrochloride] is 0.197 ± 0.0097; for `C[C@@H]1CN([C@H]2CC[C@](C#N)(c3ccc(F)cc3)CC2)CC[C@]1(C(=O)O)c1ccccc1` [Levocabastine hydrochloride] it is 0.192 ± 0.0051.
In turn, `CC(=O)O[C@H]1C[C@@H]2CC[C@@H]3[C@H](CC[C@@]4(C)[C@H]3C[C@H]([N+]3(C)CCCCC3)[C@@H]4OC(C)=O)[C@@]2(C)C[C@@H]1[N+]1(C)CCCCC1` [Pancuronium bromide] had a growth of 0.191 ± 0.026.
Same read-out and setting: next, `COc1ccc(Cc2nccc3cc(OC)c(OC)cc23)cc1OC` [Papaverine hydrochloride]: 0.148 ± 0.0024; `NC(=O)C[S+]([O-])C(c1ccccc1)c1ccccc1` (stereo not given) [Modafinil]: 0.191 ± 0.013; `CN1C(=O)CCS(=O)(=O)C1c1ccc(Cl)cc1` (stereo not given) [Chlormezanone]: 0.193 ± 0.0088.
Same read-out and setting: the figure for `C=C1C[C@@H]2[C@H](CC[C@]3(C)C(=O)CC[C@@H]23)[C@@]2(C)C=CC(=O)C=C12` [Exemestane] is 0.112 ± 0.0048; for `Oc1ccc2c3c1O[C@H]1[C@@H](O)CC[C@@]4(O)[C@@H](C2)N(CC2CCC2)CC[C@]314` [Nalbuphine hydrochloride] it is 0.195 ± 0.011; for `COc1cc([C@@H]2c3cc4c(cc3[C@H](O)[C@H]3COC(=O)[C@H]23)OCO4)cc(OC)c1OC` [Podophyllotoxin] it is 0.212 ± 0.012.
The same measure, in the same setting: the figure for `C=CC[C@]1(O)CC[C@H]2[C@@H]3CCC4=CC(=O)CCC4=C3C=C[C@@]21C` [Altrenogest] is 0.148 ± 0.002; for `CCC(=O)O[C@@](Cc1ccccc1)(c1ccccc1)[C@@H](C)CN(C)C` [Levopropoxyphene napsylate] it is 0.175 ± 0.026.
`COc1ccc2c(c1)[C@]13CCCC[C@@H]1[C@H](C2)N(C)CC3` [Dextromethorphan hydrobromide monohydrate] showed a growth of 0.17 ± 0.015.
Same read-out and setting: the figure for `O=C(NCNC(=O)NC1C(=O)NC(=O)N1CO)NC1C(=O)NC(=O)N1CO` (stereo not given) [Imidurea] is 0.207 ± 0.024.
On the same count and under the same terms, next, `CN(C)C(=O)Oc1cc(OC(=O)N(C)C)cc(C(O)CNC(C)(C)C)c1` (stereo not given) [Bambuterol hydrochloride]: 0.193 ± 0.02.
`COc1ccc(OC)c(C(O)C(C)N)c1` (stereo not given) [Methoxamine hydrochloride] returned a growth of 0.223 ± 0.033.
On the same count and under the same terms, the figure for `COc1ccc(C(=O)N2CCCC2=O)cc1` [Aniracetam] is 0.214 ± 0.0098; for `CCn1cc(C(=O)O)c(=O)c2cc3c(cc21)OCO3` [Oxolinic acid] it is 0.194 ± 0.0098.

The same test, now with this note: arabinose induction (level): Low; compound 0.1 mM; raw OD600 reference: median of DMSO wells 0.227, cell-free background 0.041.
`CC(C)c1cccc(C(C)C)c1O` [Propofol] displayed a growth of 0.236 ± 0.028.
Molecule `c1ccc2nc(N3CCNCC3)ccc2c1` [Quipazine dimaleate salt] had a growth of 0.216 ± 0.012.
Still for that read-out and setting: next, `CCCC(C)(COC(N)=O)COC(=O)NC(C)C` (stereo not given) [Carisoprodol]: 0.191 ± 0.015.
As to `COc1ccc(CN2CCNCC2)c(OC)c1OC` [Trimetazidine dihydrochloride], the growth was determined as 0.242 ± 0.028.
The molecule `C[C@@H]1CN([C@H]2CC[C@](C#N)(c3ccc(F)cc3)CC2)CC[C@]1(C(=O)O)c1ccccc1` [Levocabastine hydrochloride] gave a growth of 0.265 ± 0.029.
The same measure, in the same setting: next, `CC(=O)O[C@H]1C[C@@H]2CC[C@@H]3[C@H](CC[C@@]4(C)[C@H]3C[C@H]([N+]3(C)CCCCC3)[C@@H]4OC(C)=O)[C@@]2(C)C[C@@H]1[N+]1(C)CCCCC1` [Pancuronium bromide]: 0.203 ± 0.055; `COc1ccc(Cc2nccc3cc(OC)c(OC)cc23)cc1OC` [Papaverine hydrochloride]: 0.161 ± 0.0073; `NC(=O)C[S+]([O-])C(c1ccccc1)c1ccccc1` (stereo not given) [Modafinil]: 0.199 ± 0.017.
`CN1C(=O)CCS(=O)(=O)C1c1ccc(Cl)cc1` (stereo not given) [Chlormezanone] had a growth of 0.207 ± 0.011.
The same measure, in the same setting: the figure for `C=C1C[C@@H]2[C@H](CC[C@]3(C)C(=O)CC[C@@H]23)[C@@]2(C)C=CC(=O)C=C12` [Exemestane] is 0.109 ± 0.0022; for `Oc1ccc2c3c1O[C@H]1[C@@H](O)CC[C@@]4(O)[C@@H](C2)N(CC2CCC2)CC[C@]314` [Nalbuphine hydrochloride] it is 0.214 ± 0.029; for `COc1cc([C@@H]2c3cc4c(cc3[C@H](O)[C@H]3COC(=O)[C@H]23)OCO4)cc(OC)c1OC` [Podophyllotoxin] it is 0.261 ± 0.027.
For the molecule `C=CC[C@]1(O)CC[C@H]2[C@@H]3CCC4=CC(=O)CCC4=C3C=C[C@@]21C` [Altrenogest], the growth turned out to be 0.162 ± 0.006.
The same measure, in the same setting: the figure for `CCC(=O)O[C@@](Cc1ccccc1)(c1ccccc1)[C@@H](C)CN(C)C` [Levopropoxyphene napsylate] is 0.205 ± 0.011; for `COc1ccc2c(c1)[C@]13CCCC[C@@H]1[C@H](C2)N(C)CC3` [Dextromethorphan hydrobromide monohydrate] it is 0.232 ± 0.031.
The same measure, in the same setting: the figure for `O=C(NCNC(=O)NC1C(=O)NC(=O)N1CO)NC1C(=O)NC(=O)N1CO` (stereo not given) [Imidurea] is 0.215 ± 0.032.
With `CN(C)C(=O)Oc1cc(OC(=O)N(C)C)cc(C(O)CNC(C)(C)C)c1` (stereo not given) [Bambuterol hydrochloride], the growth turned out to be 0.211 ± 0.025.
The same measure, in the same setting: next, `COc1ccc(OC)c(C(O)C(C)N)c1` (stereo not given) [Methoxamine hydrochloride]: 0.222 ± 0.028; `COc1ccc(C(=O)N2CCCC2=O)cc1` [Aniracetam]: 0.246 ± 0.011.
Same read-out and setting: next, `CCn1cc(C(=O)O)c(=O)c2cc3c(cc21)OCO3` [Oxolinic acid]: 0.208 ± 0.054.
